An excerpt weighted towards active compounds, which were near 8.5% of everything screened.
Sfp PPTase inh = inhibitors of Bacillus subtilis Sfp phosphopantetheinyl transferase; Q9F4F7; Biochemical Sfp PPTase activity, qHTS; Potency, µM, usual class: inhibitors; 310,000 compounds, 3.5% hits; AID 1490; active = well fitted curve in the direction sought with a large enough effect; inconclusive = small, poorly fitted or top-dose-only effect, or another doubt; inactive = no such curve, though single readings can be large; an effect the other way counts as inactive or inconclusive;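 note: the enzyme is Sfp with the accession as filed and its product quenches rhodamine fluorescence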
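With Hepes-Na pH 7.6 buffer containing 10 mM MgCl2, Sfp (15 nM) modified BHQ-2-YbbR (12.5 uM) using rhodamine-CoA (5 uM). Two reads 30 minutes apart at 525/598 nm yielded each well's rate.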
RGS12 GoLoco inh = blocks human Gai1 binding to RGS12 GoLoco peptide, red readout. P63096. Gai1:RGS12 GoLoco peptide FP, rhodamine, 10 min. Potency, µM (top dose mostly 61.6 µM), most hits filed as inhibitors. 230,000 compounds, 0.44% hits. AID 880; active = well fitted inhibition curve with a large enough effect, not every such curve was filed as active; inactive = no such curve, though single readings can be large or run the other way; note: nearly all actives have a fitted effect of over 30% in size
Target sequence (P63096 whole entry, looked up): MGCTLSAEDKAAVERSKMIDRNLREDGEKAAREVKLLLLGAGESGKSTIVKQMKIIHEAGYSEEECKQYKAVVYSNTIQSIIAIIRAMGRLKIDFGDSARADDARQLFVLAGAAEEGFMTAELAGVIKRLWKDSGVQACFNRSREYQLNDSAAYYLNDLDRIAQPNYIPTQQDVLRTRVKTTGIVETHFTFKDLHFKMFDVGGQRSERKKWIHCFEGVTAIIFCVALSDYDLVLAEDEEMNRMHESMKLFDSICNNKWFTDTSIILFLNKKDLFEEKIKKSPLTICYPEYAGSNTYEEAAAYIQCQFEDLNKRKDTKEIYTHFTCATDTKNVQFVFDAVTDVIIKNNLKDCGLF
NPSR antag = blocks cAMP signaling of the human neuropeptide S receptor. Q6W5P4. Potency, µM (top dose mostly 38.3 µM), hits mostly inhibitors. AID 1461. 220,000 compounds, 1% hits. CHO-NPSR cells, cAMP TR-FRET, antagonist mode; active = well fitted curve in the direction sought with a large enough effect; inconclusive = small, poorly fitted or top-dose-only effect, or another doubt; inactive = no such curve, though single readings can be large; an effect the other way counts as inactive or inconclusive; note: nearly all actives have a fitted effect of over 50% in size
ALDH1A1 block = inhibitors of human aldehyde dehydrogenase 1A1; P00352; Purified ALDH1A1, NADH fluorescence, propionaldehyde substrate; Potency, µM (top dose mostly 75.3 µM), actives largely listed as inhibitors; 220,000 compounds, 7.3% hits; AID 1030
FBPA coupling cs = inhibits coupling enzyme system, counter-screen for aldolase hits. AID 2472. 290,000 compounds, 0.67% hits. activity change, negative = inhibition, % at 58.2 µM, hits read low. coupling enzyme system counterscreen, AmpLite Red fluorescence; in the data active = activity change below about -30%
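Compounds tested against the coupling enzymes alone at 57.5 uM final; readout was AmpLite Red fluorescence (525/598 nm) after 20 min at RT.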
JMJD2E inh = blocks human JMJD2E demethylase activity. B2RXH2. JMJD2E catalytic domain, FDH-coupled NADH fluorescence (FDH is formaldehyde dehydrogenase). Potency, µM (highest dose often 57.1 µM), usual class: inhibitors. 230,000 compounds, 1.6% hits. AID 2147; note: nearly all actives have a fitted effect of over 50% in size
A number is an active result; – = inactive; ? = inconclusive; · = no result shown; [ ] = dose if it differs, or a comment. Unless noted, calls come from the whole dose curve; as a rule, active = well fitted inhibition curve with a large enough effect (not every such curve was filed as active); inconclusive = small, poorly fitted or top-dose-only effect, or another doubt; inactive = no such curve, though single readings can be large or run the other way.

SMILES	Sfp PPTase inh	RGS12 GoLoco inh	NPSR antag	ALDH1A1 block	FBPA coupling cs	JMJD2E inh
Cc1ccc(C(=O)NCc2n[nH]c(=S)n2-c2ccccc2)cc1[N+](=O)[O-]	–	–	–	?	–	–
CC[C@H](C)[C@H](NC(=O)[C@H](Cc1ccc(O)cc1)NC(=O)[C@H](Cc1cnc[nH]1)NC(=O)[C@H](CCCNC(=N)N)NC(=O)[C@H](CC(C)C)NC(=O)[C@H](C)NC(=O)[C@H](CO)NC(=O)[C@H](Cc1ccc(O)cc1)NC(=O)[C@H](Cc1ccc(O)cc1)NC(=O)[C@H](CCCNC(=N)N)NC(=O)[C@H](C)NC(=O)[C@H](CC(C)C)NC(=O)[C@H](CC(=O)O)NC(=O)[C@H](CCC(=O)O)NC(=O)[C@H](C)NC(=O)[C@@H]1CCCN1C(=O)[C@H](C)NC(=O)[C@H](CC(=O)O)NC(=O)[C@H](CCC(=O)O)NC(=O)CNC(=O)[C@@H]1CCCN1C(=O)[C@H](CC(N)=O)NC(=O)[C@H](CC(=O)O)NC(=O)[C@@H]1CCCN1C(=O)[C@H](CCCCN)NC(=O)[C@H](CO)NC(=O)[C@@H]1CCCN1C(=O)[C@@H](N)Cc1ccc(O)cc1)C(=O)N[C@@H](CC(N)=O)C(=O)N[C@@H](CC(C)C)C(=O)N[C@@H](CC(C)C)C(=O)N[C@H](C(=O)N[C@@H](CCCNC(=N)N)C(=O)N1CCC[C@H]1C(=O)N[C@@H](CCCNC(=N)N)C(=O)N[C@@H](Cc1ccc(O)cc1)C(N)=O)[C@@H](C)O	–	·	·	·	–	·
CC(C)Cn1c(-c2csc3c2CCCC3)n[nH]c1=S	?	–	–	35µM	–	?
CC1=NN(c2ccccc2)C(=O)C1C=Nc1ccccc1O (stereo not given)	–	–	–	?	–	32µM
CCOC(=O)OCC1OC(c2ccccc2)C=CC1Oc1cccc(N(C)C)c1 (stereo not given)	–	·	·	–[13.5 µM]	–	·
Cc1nc2cc(N)ccc2n1C1CCCCC1	–	–	–	?	–	?
CCC/C=C1/CCCOC(C(=O)NCc2ccccn2)(C(F)(F)F)C1 (stereo not given)	–	·	·	·	–	·
O=C(c1ccc2nc[nH]c2c1)N1CCN(c2ncc(C(F)(F)F)cc2Cl)CC1	–	·	·	·	–	·
O=C(O)/C(=C\c1ccc(-c2ccccc2[N+](=O)[O-])o1)c1ccccc1	–	·	·	·	–	·
Cc1csc(C(=O)NCC(=O)NNC(=O)c2cccc(Cl)c2)c1	–	·	·	·	·	·
O=C1c2ccc([N+](=O)[O-])cc2S(=O)(=O)N1Cc1ccccc1	–	·	·	·	–	·
CCCCCCCCNC(=O)/C(C#N)=C/c1ccc2c(c1)OCCO2	–	–	–	?	–	–
CCOC(=O)C(CSCC(=O)c1ccc(Cl)cc1)NC(=O)OC(C)(C)C (stereo not given)	–	–	–	20µM	–	–
CCC1CCC(c2nnc(-c3ccc([N+](=O)[O-])cc3)o2)CC1 (stereo not given)	–	–	–	11.2µM	–	–
O=C(/C=C/c1ccc(Cl)c(C(F)(F)F)c1)N1CCN(c2ccccn2)CC1	–	·	·	·	–	·
COC(=O)[C@@H](NC(=O)c1ccc2c(c1)S(=O)(=O)c1ccccc1C2=O)C(C)C	–	·	·	·	–	·
C/C(=N/NC(=O)c1cc(O)c(O)c(O)c1)c1ccc([N+](=O)[O-])cc1	3.2µM	–	–	25µM	–	–
CC(=O)N1CCN(C(=O)CSc2nc3c(cnn3-c3ccccc3)c(=O)[nH]2)CC1	–	–	–	25µM	–	–
O=C(Cc1ccccc1[N+](=O)[O-])NCCSCc1c(F)cccc1Cl	–	–	–	?	–	–
CCc1ccc(NC(=S)Nn2cnnc2)cc1	14µM	–	–	1.4µM	–	–
CCNc1ccc(S(=O)(=O)N(C)C)cc1NCC(=O)Nc1ccccc1F	–	–	–	20µM	–	–
Cc1ccc2c(CN3CCN(Cc4ccc5c(c4)OCO5)CC3)cc(=O)oc2c1C	–	–	–	25.1µM	–	–
O=c1[nH]c2ccc(Cl)cc2c(-c2ccccc2)c1SC(=S)N1CCOCC1	11µM	–	–	8.9µM	–	–
COc1c(O)cccc1O	–	–	·	–	–	–
Cc1ccc(N/C(N)=N/c2nc(C)cc(N3CCCCC3)n2)c(C)c1	–	–	10µM	–	–	–
SMILES	Sfp PPTase inh	RGS12 GoLoco inh	NPSR antag	ALDH1A1 block	FBPA coupling cs	JMJD2E inh
O=C(c1cc2ccccc2o1)N1CCN(c2ccccn2)CC1	–	·	·	·	·	·
CC(=O)Nc1ccc(NC(=O)CSc2ccc3nnc(CCNS(=O)(=O)c4ccc(C)cc4)n3n2)cc1	–	·	·	·	–	·
O=C(Cc1c(F)cccc1Cl)N/N=C/c1cccnc1	–	·	·	·	–	·
C[N+]12CCCC[C@@H]1CCC(=C(c1cccs1)c1cccs1)C2 (stereo not given in full)	–	·	·	·	·	·
O=C(c1ccccc1)N1CCN(c2ccc([N+](=O)[O-])c(NCc3cccnc3)c2)CC1	–	–	?	11µM	–	–
Cc1ccccc1C(=O)NNC(=O)/C=C/c1ccccc1	–	–	–	–	–	?
COCCn1c(C)cc(C2=NNC(=Nc3ccccc3F)SC2)c1C	35µM	–	–	18µM	–	25µM
Cc1ccc(-c2nnn(CC(=O)Nc3ccccc3-c3ccccc3)n2)c(-n2cnnn2)c1	–	–	–	25µM	–	–
